Common to all, as to test: DAPPL (digital affinity profiling via proximity ligation, sequencing); 10 mM Tris-HCl pH 7.5, 50 mM NaCl, 1 mM DTT, 4% glycerol, room temperature, 30 min; GST-TFs on glutathione beads, 16-mer random dsDNA library, 0.1% formaldehyde crosslink after washing; high values mean tight binding
One assay deals with T1, FLI1 (Homo sapiens, UniProt Q01543 1-452).
T1 sequence: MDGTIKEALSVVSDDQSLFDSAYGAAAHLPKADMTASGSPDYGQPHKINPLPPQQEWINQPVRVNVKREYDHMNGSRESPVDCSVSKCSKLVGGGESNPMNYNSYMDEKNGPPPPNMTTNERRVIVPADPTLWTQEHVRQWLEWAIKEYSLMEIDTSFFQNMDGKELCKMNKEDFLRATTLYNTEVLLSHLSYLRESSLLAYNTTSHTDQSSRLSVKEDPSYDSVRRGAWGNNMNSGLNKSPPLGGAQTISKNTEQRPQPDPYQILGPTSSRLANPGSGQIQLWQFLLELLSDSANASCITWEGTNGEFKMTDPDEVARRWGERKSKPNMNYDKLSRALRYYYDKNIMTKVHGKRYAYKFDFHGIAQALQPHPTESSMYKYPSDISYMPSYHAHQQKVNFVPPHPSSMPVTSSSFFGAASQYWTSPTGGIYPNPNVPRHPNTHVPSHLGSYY
To be noted: protein: recombinant; tags: N-terminal GST; dsDNA, one strand shown. In outline:
(§1)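 Pools were built from human transcription factors expressed in yeast as GST fusions, captured on glutathione beads and DNA-barcoded, along with a tag-only sample. Incubation with 200 nmole of a 16-mer random double-stranded DNA library lasted 30 min at room temperature in Tris/NaCl/DTT/glycerol buffer, and was followed by washing, 0.1% formaldehyde crosslinking, proximity ligation, PCR amplification and Illumina NextSeq500 sequencing. Binding signal is the quotient of each hexamer's read frequency for a factor and its frequency for the tag-only sample.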

In a further assay the target is T2, ELK1 (Homo sapiens, UniProt P19419 1-428).
T2 sequence: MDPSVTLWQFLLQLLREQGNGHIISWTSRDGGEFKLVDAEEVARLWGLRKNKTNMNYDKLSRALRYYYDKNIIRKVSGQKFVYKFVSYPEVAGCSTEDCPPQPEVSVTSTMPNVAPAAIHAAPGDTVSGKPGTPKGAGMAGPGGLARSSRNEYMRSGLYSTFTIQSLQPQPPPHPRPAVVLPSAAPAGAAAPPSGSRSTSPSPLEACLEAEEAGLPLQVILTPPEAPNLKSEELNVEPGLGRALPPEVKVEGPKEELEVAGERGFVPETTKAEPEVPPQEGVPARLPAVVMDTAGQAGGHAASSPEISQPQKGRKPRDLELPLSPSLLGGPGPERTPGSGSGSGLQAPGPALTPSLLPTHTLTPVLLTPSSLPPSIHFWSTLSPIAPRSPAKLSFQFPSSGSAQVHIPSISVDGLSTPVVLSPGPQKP
To be noted: protein: recombinant; tags: N-terminal GST; dsDNA, one strand shown. A digest of the protocol:
as §1

Another assay has as its target T3, GABPA (Homo sapiens, UniProt Q06546 1-454).
T3 sequence: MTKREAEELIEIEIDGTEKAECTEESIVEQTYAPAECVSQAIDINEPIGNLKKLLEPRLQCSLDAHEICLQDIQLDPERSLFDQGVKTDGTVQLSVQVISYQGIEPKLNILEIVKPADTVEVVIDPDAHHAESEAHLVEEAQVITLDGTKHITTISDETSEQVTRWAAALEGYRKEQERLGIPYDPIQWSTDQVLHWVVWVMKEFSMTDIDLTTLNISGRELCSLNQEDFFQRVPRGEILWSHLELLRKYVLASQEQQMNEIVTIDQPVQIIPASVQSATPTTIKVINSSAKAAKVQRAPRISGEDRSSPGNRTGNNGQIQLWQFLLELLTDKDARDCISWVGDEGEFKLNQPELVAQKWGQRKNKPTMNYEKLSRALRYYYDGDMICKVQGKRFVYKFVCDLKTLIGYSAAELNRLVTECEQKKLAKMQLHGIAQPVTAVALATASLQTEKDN
To be noted: protein: recombinant; tags: N-terminal GST; dsDNA, one strand shown. A digest of the protocol: as §1

Another assay deals with T4, ERG (Homo sapiens, UniProt P11308 1-479).
T4 sequence: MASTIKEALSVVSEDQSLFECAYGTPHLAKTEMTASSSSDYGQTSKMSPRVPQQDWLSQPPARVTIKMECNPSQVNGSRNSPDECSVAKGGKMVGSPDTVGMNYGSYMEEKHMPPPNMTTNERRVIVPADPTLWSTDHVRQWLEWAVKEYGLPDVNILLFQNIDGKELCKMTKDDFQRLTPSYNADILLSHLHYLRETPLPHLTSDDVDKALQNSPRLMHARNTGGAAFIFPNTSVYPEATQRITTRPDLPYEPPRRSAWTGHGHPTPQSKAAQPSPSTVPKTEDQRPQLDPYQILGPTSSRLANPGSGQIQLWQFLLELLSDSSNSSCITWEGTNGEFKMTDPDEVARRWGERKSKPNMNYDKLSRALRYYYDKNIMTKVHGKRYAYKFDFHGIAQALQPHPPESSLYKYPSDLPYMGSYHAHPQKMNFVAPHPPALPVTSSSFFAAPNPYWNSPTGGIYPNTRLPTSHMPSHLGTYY
To be noted: protein: recombinant; tags: N-terminal GST; dsDNA, one strand shown. In outline:
as §1

The target of the next assay is ELF1 (Homo sapiens, UniProt P32519 1-619). To be noted: protein: recombinant; tags: N-terminal GST; dsDNA, one strand shown. A digest of the protocol: as §1
In the next assay the target is T5, EHF (Homo sapiens, UniProt Q9NZC4 1-300).
T5 sequence: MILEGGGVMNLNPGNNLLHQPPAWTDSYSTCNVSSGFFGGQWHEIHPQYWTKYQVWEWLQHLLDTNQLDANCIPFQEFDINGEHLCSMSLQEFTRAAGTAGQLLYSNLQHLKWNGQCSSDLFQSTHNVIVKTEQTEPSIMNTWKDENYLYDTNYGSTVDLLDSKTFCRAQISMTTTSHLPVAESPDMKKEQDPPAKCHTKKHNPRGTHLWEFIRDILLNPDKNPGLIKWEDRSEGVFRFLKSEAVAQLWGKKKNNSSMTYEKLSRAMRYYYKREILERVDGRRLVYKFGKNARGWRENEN
To be noted: protein: recombinant; tags: N-terminal GST; dsDNA, one strand shown. A digest of the protocol: as §1

The target of a further assay is SPI1 (Homo sapiens, UniProt P17947 1-270). To be noted: protein: recombinant; tags: N-terminal GST; dsDNA, one strand shown. A digest of the protocol: as §1
The target in another assay is SPIB (Homo sapiens, UniProt Q01892 1-262). To be noted: protein: recombinant; tags: N-terminal GST; dsDNA, one strand shown. In outline:
as §1

The target in another assay is T6, ELK3 (Homo sapiens, UniProt P41970 1-407).
T6 sequence: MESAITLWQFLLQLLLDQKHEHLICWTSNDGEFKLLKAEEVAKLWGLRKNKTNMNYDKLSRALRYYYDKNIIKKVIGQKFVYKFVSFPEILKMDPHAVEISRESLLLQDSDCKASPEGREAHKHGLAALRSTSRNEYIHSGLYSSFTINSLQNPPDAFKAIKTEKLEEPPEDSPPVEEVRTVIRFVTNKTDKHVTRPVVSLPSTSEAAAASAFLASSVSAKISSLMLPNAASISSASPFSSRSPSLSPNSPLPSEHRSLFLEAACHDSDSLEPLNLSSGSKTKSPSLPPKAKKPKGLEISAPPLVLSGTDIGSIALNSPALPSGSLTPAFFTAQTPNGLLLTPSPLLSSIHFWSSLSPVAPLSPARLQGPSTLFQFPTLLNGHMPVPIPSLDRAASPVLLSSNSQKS
To be noted: protein: recombinant; tags: N-terminal GST; dsDNA, one strand shown. In outline:
as §1

Another assay deals with T7, FEV (Homo sapiens, UniProt Q99581 1-238).
T7 sequence: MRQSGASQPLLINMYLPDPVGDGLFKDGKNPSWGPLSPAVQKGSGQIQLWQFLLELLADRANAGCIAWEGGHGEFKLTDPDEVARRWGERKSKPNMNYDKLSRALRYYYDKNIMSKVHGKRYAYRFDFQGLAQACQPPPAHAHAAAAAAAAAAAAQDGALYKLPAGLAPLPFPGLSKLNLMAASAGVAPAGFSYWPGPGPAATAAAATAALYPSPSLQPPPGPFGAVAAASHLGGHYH
To be noted: protein: recombinant; tags: N-terminal GST; dsDNA, one strand shown. A digest of the protocol:
as §1

In the next assay the target is ETV5 (Homo sapiens, UniProt P41161 1-510). To be noted: protein: recombinant; tags: N-terminal GST; dsDNA, one strand shown. In outline: as §1
For a further assay, the target named is HSF1 (Homo sapiens, UniProt Q00613 1-529). To be noted: protein: recombinant; tags: N-terminal GST; chain copies: 3; dsDNA, one strand shown. A digest of the protocol: as §1
For another assay, the target named is T8, SPIC (Homo sapiens, UniProt Q8N5J4 1-248).
T8 sequence: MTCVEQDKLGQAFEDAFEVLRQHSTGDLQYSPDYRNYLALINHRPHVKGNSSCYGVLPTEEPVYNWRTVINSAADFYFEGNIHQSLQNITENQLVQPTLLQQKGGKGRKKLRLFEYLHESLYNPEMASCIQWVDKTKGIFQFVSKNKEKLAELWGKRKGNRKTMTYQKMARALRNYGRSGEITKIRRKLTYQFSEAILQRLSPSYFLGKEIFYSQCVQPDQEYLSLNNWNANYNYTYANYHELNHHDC
To be noted: protein: recombinant; tags: N-terminal GST; dsDNA, one strand shown. A digest of the protocol: as §1

A further assay deals with ELF4 (Homo sapiens, UniProt Q99607 1-663). To be noted: protein: recombinant; tags: N-terminal GST; dsDNA, one strand shown. In outline: as §1
Another assay addresses T9, ELK4 (Homo sapiens, UniProt P28324-2 1-405).
T9 sequence: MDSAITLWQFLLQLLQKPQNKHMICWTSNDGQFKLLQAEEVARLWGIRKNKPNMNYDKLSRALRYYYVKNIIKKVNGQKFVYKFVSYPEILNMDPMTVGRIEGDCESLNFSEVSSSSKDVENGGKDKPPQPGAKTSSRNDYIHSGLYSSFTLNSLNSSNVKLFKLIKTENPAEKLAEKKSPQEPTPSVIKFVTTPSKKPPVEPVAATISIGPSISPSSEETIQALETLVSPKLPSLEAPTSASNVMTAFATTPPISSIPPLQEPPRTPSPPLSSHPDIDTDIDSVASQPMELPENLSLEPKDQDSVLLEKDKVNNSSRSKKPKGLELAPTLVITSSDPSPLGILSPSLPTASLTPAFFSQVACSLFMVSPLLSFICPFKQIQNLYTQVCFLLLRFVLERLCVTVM
To be noted: protein: recombinant; tags: N-terminal GST; dsDNA, one strand shown. In outline: as §1

The target in another assay is T10, ETV2 (Homo sapiens, UniProt O00321 1-342).
T10 sequence: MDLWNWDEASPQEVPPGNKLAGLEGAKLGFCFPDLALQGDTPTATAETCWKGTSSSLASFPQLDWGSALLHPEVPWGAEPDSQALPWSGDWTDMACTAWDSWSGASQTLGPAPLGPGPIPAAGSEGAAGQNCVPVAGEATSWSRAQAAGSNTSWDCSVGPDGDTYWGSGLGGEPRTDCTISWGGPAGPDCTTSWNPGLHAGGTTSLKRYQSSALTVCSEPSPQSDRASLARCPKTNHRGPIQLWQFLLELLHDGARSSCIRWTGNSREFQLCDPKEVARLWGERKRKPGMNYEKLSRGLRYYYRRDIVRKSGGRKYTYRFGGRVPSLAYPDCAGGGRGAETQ
To be noted: protein: recombinant; tags: N-terminal GST; dsDNA, one strand shown. In outline:
as §1

In another assay the target is T11, ELF3 (Homo sapiens, UniProt P78545 1-371).
T11 sequence: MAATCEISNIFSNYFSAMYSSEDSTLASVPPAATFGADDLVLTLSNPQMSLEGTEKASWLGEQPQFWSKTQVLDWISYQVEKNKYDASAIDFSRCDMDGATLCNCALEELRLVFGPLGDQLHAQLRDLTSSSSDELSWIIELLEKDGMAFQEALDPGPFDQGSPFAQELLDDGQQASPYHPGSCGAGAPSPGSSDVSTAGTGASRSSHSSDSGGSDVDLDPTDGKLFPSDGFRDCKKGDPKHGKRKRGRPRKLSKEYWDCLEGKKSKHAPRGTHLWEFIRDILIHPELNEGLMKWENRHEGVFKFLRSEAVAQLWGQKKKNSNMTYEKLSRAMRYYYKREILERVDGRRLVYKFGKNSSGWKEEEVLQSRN
To be noted: protein: recombinant; tags: N-terminal GST; dsDNA, one strand shown. In outline:
as §1

The target of the next assay is CRX (Homo sapiens, UniProt O43186 1-299). To be noted: protein: recombinant; tags: N-terminal GST; dsDNA, one strand shown. A digest of the protocol:
as §1

Another assay concerns the target ETV1 (Homo sapiens, UniProt P50549 1-477). To be noted: protein: recombinant; tags: N-terminal GST; dsDNA, one strand shown. A digest of the protocol:
as §1

ELF4, sequence (Q99607 whole entry): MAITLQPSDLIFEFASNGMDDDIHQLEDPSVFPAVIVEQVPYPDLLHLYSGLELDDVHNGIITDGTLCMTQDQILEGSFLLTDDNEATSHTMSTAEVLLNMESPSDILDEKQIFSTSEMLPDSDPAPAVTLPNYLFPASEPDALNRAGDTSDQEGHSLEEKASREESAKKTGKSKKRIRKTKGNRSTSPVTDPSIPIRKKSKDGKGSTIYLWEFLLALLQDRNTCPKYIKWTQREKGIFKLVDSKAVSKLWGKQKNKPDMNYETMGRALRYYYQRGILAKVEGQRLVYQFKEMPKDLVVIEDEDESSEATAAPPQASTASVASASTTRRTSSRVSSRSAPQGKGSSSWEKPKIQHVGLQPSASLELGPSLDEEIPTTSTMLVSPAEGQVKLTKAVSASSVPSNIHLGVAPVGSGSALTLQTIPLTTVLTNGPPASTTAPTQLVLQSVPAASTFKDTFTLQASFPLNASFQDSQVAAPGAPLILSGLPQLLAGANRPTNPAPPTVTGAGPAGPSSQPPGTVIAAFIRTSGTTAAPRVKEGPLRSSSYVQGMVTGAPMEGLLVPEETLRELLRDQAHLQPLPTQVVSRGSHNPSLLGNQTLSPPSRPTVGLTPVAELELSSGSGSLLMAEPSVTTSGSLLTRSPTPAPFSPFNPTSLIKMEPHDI
ETV1, sequence (P50549 whole entry): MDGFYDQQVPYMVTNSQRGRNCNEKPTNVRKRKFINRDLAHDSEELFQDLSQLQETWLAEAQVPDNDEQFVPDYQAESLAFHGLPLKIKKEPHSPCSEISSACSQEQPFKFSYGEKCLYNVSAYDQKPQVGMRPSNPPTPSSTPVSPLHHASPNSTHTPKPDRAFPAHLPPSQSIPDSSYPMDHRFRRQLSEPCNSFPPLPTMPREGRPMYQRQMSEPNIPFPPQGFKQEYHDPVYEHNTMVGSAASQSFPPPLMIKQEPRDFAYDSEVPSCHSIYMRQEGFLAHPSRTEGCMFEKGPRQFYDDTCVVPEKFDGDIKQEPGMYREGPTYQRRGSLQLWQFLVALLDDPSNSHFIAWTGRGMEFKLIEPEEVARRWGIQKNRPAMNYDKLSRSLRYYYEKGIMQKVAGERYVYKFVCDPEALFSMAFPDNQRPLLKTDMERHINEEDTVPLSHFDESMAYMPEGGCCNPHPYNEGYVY
HSF1, sequence (Q00613 whole entry): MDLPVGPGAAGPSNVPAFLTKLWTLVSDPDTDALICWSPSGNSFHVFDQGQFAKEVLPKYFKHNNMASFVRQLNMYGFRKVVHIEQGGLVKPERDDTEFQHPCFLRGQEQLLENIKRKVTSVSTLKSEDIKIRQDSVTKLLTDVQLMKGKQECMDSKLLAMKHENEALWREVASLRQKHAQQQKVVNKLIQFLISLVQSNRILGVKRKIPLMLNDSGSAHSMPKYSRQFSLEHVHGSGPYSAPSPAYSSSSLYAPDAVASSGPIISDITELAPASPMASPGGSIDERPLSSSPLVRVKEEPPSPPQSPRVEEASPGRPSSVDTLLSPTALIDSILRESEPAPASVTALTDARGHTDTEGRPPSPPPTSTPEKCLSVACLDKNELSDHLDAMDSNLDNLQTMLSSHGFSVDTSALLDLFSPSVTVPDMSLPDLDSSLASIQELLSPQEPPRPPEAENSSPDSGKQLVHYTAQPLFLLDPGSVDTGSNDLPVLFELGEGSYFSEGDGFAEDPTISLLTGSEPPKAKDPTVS
SPIB, sequence (Q01892 whole entry): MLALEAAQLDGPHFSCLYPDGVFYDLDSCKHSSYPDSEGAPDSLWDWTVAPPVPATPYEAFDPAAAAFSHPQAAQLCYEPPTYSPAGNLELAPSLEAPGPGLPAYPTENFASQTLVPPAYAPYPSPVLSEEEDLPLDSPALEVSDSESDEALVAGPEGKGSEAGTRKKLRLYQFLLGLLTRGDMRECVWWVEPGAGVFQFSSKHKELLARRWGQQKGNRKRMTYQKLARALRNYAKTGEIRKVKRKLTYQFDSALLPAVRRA
CRX, sequence (O43186 whole entry): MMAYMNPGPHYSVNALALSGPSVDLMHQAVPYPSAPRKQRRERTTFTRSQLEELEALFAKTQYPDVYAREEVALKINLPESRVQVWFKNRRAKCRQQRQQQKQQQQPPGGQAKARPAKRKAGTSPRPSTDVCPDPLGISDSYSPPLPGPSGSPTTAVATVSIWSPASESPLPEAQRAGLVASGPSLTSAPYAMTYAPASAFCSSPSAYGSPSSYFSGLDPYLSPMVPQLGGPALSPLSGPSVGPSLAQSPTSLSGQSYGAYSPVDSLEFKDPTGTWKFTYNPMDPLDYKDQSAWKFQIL
ELF1, sequence (P32519 whole entry): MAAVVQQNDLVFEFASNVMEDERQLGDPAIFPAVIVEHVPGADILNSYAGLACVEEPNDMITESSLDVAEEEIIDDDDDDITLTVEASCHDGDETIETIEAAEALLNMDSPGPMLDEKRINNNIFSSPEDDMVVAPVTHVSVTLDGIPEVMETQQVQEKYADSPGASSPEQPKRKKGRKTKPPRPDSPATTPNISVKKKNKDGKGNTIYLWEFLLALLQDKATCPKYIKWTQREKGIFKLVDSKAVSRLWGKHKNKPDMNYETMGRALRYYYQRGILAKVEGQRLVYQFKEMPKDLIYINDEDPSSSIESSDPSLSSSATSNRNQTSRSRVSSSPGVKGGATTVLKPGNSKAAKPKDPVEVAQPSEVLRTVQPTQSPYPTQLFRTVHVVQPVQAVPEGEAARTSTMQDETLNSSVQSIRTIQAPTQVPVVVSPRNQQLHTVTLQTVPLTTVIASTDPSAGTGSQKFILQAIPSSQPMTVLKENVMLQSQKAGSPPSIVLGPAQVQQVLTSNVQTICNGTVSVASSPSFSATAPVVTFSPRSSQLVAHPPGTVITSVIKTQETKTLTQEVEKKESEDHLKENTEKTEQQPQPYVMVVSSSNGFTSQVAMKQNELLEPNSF
ETV5, sequence (P41161 whole entry): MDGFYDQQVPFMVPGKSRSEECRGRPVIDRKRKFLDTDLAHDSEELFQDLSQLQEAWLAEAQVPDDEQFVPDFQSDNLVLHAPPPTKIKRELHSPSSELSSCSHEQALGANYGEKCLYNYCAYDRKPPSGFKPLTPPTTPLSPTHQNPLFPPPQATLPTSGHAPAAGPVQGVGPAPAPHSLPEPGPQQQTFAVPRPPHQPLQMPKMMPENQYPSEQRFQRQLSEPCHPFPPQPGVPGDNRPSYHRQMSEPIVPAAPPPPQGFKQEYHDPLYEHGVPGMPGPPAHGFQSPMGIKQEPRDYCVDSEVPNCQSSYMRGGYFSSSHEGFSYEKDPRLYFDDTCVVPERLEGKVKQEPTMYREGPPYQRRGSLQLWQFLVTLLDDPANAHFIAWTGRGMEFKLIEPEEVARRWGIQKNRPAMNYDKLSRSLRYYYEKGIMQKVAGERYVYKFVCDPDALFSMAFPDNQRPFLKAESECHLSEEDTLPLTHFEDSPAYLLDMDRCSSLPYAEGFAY

Turning to CCGTAA, the binding signal with FLI1 was 1.09 fold enrichment (6-mer frequency, TF over GST control); with ELK1 it was 1.1 fold enrichment (6-mer frequency, TF over GST control); with GABPA it was 1.1 fold enrichment (6-mer frequency, TF over GST control); in the assay with ERG, 1.14 fold enrichment (6-mer frequency, TF over GST control); in the assay with ELF1, 1.09 fold enrichment (6-mer frequency, TF over GST control); with EHF, 1.17 fold enrichment (6-mer frequency, TF over GST control). The binding signal with SPI1 was 1.13 fold enrichment (6-mer frequency, TF over GST control); in the assay with SPIB, 1.06 fold enrichment (6-mer frequency, TF over GST control); with ELK3 it was 1.14 fold enrichment (6-mer frequency, TF over GST control); with FEV, 1.07 fold enrichment (6-mer frequency, TF over GST control); with ETV5 it was 1.06 fold enrichment (6-mer frequency, TF over GST control); in the assay with HSF1, 1.09 fold enrichment (6-mer frequency, TF over GST control). The binding signal with SPIC was 1.03 fold enrichment (6-mer frequency, TF over GST control); with ELF4 it was 1.14 fold enrichment (6-mer frequency, TF over GST control); in the assay with ELK4, 1.15 fold enrichment (6-mer frequency, TF over GST control); with ETV2 it was 1.2 fold enrichment (6-mer frequency, TF over GST control); in the assay with ELF3, 1.1 fold enrichment (6-mer frequency, TF over GST control); in the assay with CRX, 1.27 fold enrichment (6-mer frequency, TF over GST control). In addition, in the assay with ETV1, the binding signal was 1.05 fold enrichment (6-mer frequency, TF over GST control).

The values above are taken from article PMC7862700, “An all-to-all approach to the identification of sequence-specific readers for epigenetic DNA modifications on cytosine”.
